Measurements published in PubChem BioAssay (NCI).
About 79,000 compounds went through this panel and 15% of them were active in at least one assay; those are over-represented in the sample as a whole. Calls of active or inactive are those of the source. No stated cut-off is given here; in the data, active means growth inhibition above about 70%; inactive means the rest.

Experiment: NCI Yeast Anticancer Drug Screen. Data for the sgs1 mgt1 strain (AID 161);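 further: 0% = growth of cultures given vehicle only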
Settings: S. cerevisiae sgs1 mgt1 strain, at 50.0 µM (retest, dose inferred, filed as 5.0), stronger effect = higher value
Method in brief: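 Read-out: growth inhibition vs vehicle controls. Cells: mutant yeast strain deficient in DNA damage repair.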

Row | Compound | growth inhibition
1 | COc1ccc(CN2CCCN(Cc3ccc(OC)cc3OC)C2c2ccc(N(CCCl)CCCl)cc2)c(OC)c1 | 42% (inactive)
2 | [Cl][Pt+2][Cl].[NH-]c1ccc([N+](=O)[O-])cc1[NH-] | 94% (active)
3 | O=C(Oc1ccc(S(=O)(=O)F)cc1F)c1ccccc1Cl | 99% (active)
4 | Oc1c(I)cc(I)cc1I | 53% (inactive)
5 | CCCCCCCCCCCCCCCC[N+](C)(C)CCOS(C)(=O)=O | 99% (active)
6 | CN(C)CC1(N)C(=O)NC(=O)NC1=O | 8% (inactive)
7 | CC1=C(O)C(=O)C=C2C1=CC=C1[C@@]2(C)CC[C@@]2(C)[C@@H]3C[C@](C)(C(=O)O)CC[C@]3(C)CC[C@]12C | 99% (active)
8 | CCC[CH2][Sn]([CH2]CCC)([N]=C=S)[N]=C=S | 98% (active)
9 | O=C(C[n+]1ccccc1)C1CCc2ccccc2C1 (stereo not given) | 0% (inactive)
10 | [Cl][Pt][Cl].c1ccc([AsH](CC[AsH](c2ccccc2)c2ccccc2)c2ccccc2)cc1 | 99% (active)
11 | COc1cc(/C=C\[N+](=O)[O-])ccc1O | 99% (active)
12 | Cc1sc(Cc2ccccc2)nc1-c1ccc(N=Cc2ccc(N(CCCl)CCCl)cc2)cc1 | 98% (active)
13 | CC1(C)C2CCC([CH2][Hg][Cl])C1C2 (stereo not given) | 97% (active)
14 | CC12C(=O)C=CCC1=CCC1C2CCC2(O)C(=O)OC3(C)C4CC5(C)C(COC16OC23C5C6=O)C(=O)O4 (stereo not given) | 31% (inactive)
15 | O=C(CBr)OCC(Br)CBr (stereo not given) | 36% (inactive)
16 | S=c1[nH]c2ccccc2s1.[Pb] | 8% (inactive)
17 | O=[N+]([O-])c1ccc(C(Br)Br)cc1 | 99% (active)
18 | CC(C)(C)[Si](OC(=O)N(CCCl)CCCl)(c1ccccc1)c1ccccc1 | 82% (active)
19 | CCCCCCCC[N+]12CN3CN(CN(C3)C1)C2 | -28% (inactive)
20 | CC(C=O)[Se]c1ccccc1 (stereo not given) | 72% (active)

Row | Compound | growth inhibition
21 | CCOP(=O)(N=Nc1cccnc1)OCC | -11% (inactive)
22 | COc1cc(/C=C/c2ccc(OC)c(O)c2)cc(OC)c1 | 98% (active)
23 | ClC1CCCCC1[Se](Cl)(Cl)C1CCCCC1Cl (stereo not given) | 99% (active)
24 | C/C(=N/NC(N)=S)c1ccc(Cl)cc1 | 93% (active)
25 | O=C(Nc1ccccc1)c1cc([N+](=O)[O-])ccc1O.[Ni] | 100% (active)
26 | CC1(C)N=C(N)N=C(N)N1c1ccc(OCCCCNC(=O)Nc2ccc(S(=O)(=O)F)cc2)c(Cl)c1 | 98% (active)
27 | Nc1nc(N)c(-c2ccc(Cl)c(Cl)c2)c(COc2ccc(CNC(=O)Nc3cccc(S(=O)(=O)F)c3)cc2Cl)n1 | 6% (inactive)
28 | CC(=O)[O-].CC(=O)[O-].O=C(N/N=C/c1cc(Cl)cc(Cl)c1[OH2+])c1ccncc1.[Co+2] | 33% (inactive)
29 | CC(Br)C(=O)C(CCN(C)C)(c1ccccc1)c1ccc(Br)s1 (stereo not given) | 10% (inactive)
30 | [N-]=[N+]=NC1(N=[N+]=[N-])C(=O)NN=C(c2ccccc2)C1=O (stereo not given) | 83% (active)
31 | NC(=O)c1cc([N+](=O)[O-])c(Cl)c([N+](=O)[O-])c1Cl | 98% (active)
32 | Nc1nc(N)c(-c2ccc(Cl)c(Cl)c2)c(CCc2ccc(CNC(=O)c3cccc(S(=O)(=O)F)c3)cc2)n1 | 99% (active)
33 | CCOC(=O)C(Cl)Cl | -2% (inactive)
34 | C1=C[N-]c2c3c(ccc2=C1)=CC=C[N-]3.C1=C[N-]c2c3c(ccc2=C1)=CC=C[N-]3.F[P-](F)(F)(F)(F)F.[Cu+2] | 99% (active)
35 | CCCCCCCCCCC(=O)O.[Pb] | 9% (inactive)
36 | CN(Cc1ccccc1)CC(O)c1cccc(I)c1 (stereo not given) | 36% (inactive)
37 | CCOc1c(Br)cc(N=Cc2ccc(N(CCCl)CCCl)c(OC)c2)cc1Br | 69% (inactive)
38 | COC(=O)C1ON(c2ccccc2)C2c3ccccc3-c3ccccc3C12 (stereo not given) | 76% (active)
39 | COc1ccccc1C(Cc1ccc(N2C(N)=NC(N)=NC2(C)C)cc1)C(=O)Nc1ccc(S(=O)(=O)F)cc1 (stereo not given) | 22% (inactive)
40 | O=[N+]([O-])c1cc([N+](=O)[O-])c(Cl)s1 | 100% (active)
